# Laboratory results: PubChem BioAssay (NCI)
# This is part of a sample that, as a whole, favours compounds with a hit. Of some 83,000 tested, about 20% had one in any assay.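 Step 1: grow cells in 96-well plates. Step 2: add test compound at a single concentration. Step 3: incubate 48 h. Step 4: record percent growth.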 A number with no mark means an inactive call. Calls of active or inactive are those of the source. Rule for the calls: active = growth percent below 10; inactive = the rest.
# Tests used:
# Experiment in all cases: NCI-60 one-dose screen, 48 h (100 = growth as untreated, 0 = no growth, -100 = all killed)
# Details in all cases: 10 µM unless noted
# [1] = test system: SK-MEL-2 melanoma
# [2] = test system: SN12C renal
# [3] = test system: UO-31 renal
# [4] = test system: TK-10 renal
# [5] = test system: ACHN renal
# [6] = test system: CAKI-1 renal
# [7] = test system: A498 renal
# [8] = test system: CCRF-CEM leukemia
# [9] = test system: MOLT-4 leukemia
SMILES,growth [1],growth [2],growth [3],growth [4],growth [5],growth [6],growth [7],growth [8],growth [9]
CCOC(=O)c1cc(C(=O)c2ccc(OC)c(OC)c2)n2ccc(/C=C/c3cc[n+](CC(=O)c4ccc(OC)c(OC)c4)cc3)cc12,112%,86.8%,82.7%,113%,96.3%,96.2%,95.6%,85.7%,93.7%
CC1(C)CC[C@]2(C(=O)O)CC[C@]3(C)C(=CC[C@@H]4[C@@]5(C)Cc6c([nH]c7ccccc67)C(C)(C)[C@@H]5CC[C@]43C)[C@@H]2C1,72.6%,42.8%,32.7%,31.3%,18.2%,17.5%,–,30.6%,32.3%
O=C(Nc1ccc(NC(=O)c2cc(=O)[nH]c3ccccc23)cc1)Nc1cccc(Cl)c1,101%,88.8%,65.3%,90.2%,97.6%,78.1%,–,77.1%,–
C=C1C(=O)O[C@H]2[C@H]1CC/C(COC(=O)NCc1c[nH]c3ccc(F)cc13)=C\CC[C@@]1(C)O[C@@H]21,28.6%,-64.4% (active),-99.5% (active),-15.1% (active),-84.1% (active),-87.3% (active),–,-8.32% (active),3.81% (active)
C=C1C(=O)O[C@H]2[C@H]1CC/C(COC(=O)NCc1c[nH]c3ccc(Br)cc13)=C\CC[C@@]1(C)O[C@@H]21,1.8% (active),-43.2% (active),-98.3% (active),-68.7% (active),-71.2% (active),-92.8% (active),–,-13.1% (active),-2.46% (active)
O=C(NCCNc1nccc(-c2c(-c3cccc(F)c3)nc3sccn23)n1)c1ccc(Cl)cc1,62.5%,52.5%,28.1%,75.4%,–,41.5%,–,58.2%,65.7%
N#CC1=C(N)Oc2c(cnn2-c2ccc([N+](=O)[O-])cc2[N+](=O)[O-])C1c1ccccc1 (centres undefined),110%,101%,79.9%,99.4%,103%,90.6%,50.7%,79.7%,–
NC1=NN=C(N)C1=Cc1cc2ccccc2n2nnnc12,102%,97.9%,77.1%,114%,102%,91.1%,–,97.5%,94.6%
C=C(C)[C@@H]1CC[C@]2(C(=O)N[C@H](CO)Cc3ccccc3)CC[C@]3(C)[C@H](CC[C@@H]4[C@@]5(C)CCCNC(C)(C)[C@@H]5CC[C@]43C)[C@@H]12,-92.5% (active),-83.3% (active),-92.6% (active),-94.7% (active),-95.9% (active),-93.5% (active),-97.9% (active),-46.7% (active),-62.6% (active)
C=C(C)[C@@H]1CC[C@]2(C(=O)N3CCN(C)CC3)CC[C@]3(C)[C@H](CC[C@@H]4[C@@]5(C)CC[C@H](OCCC#N)C(C)(C)[C@@H]5CC[C@]43C)[C@@H]12,97.7%,90.7%,81.8%,106%,103%,99.8%,–,23%,59.7%
N#Cc1c(NC(=O)NCc2ccccc2)sc2c1CCCC2,45.6%,35.3%,47.2%,49.1%,46.2%,38.1%,–,16.6%,17.7%
O=C1CC(=O)OC(c2ccc([N+](=O)[O-])cc2)O1,-40.2% (active),-37.6% (active),-88.2% (active),-15.5% (active),-76.2% (active),-45.7% (active),104%,15.3%,–
C#CCNC(=O)[C@H](Cc1ccccc1)NC(=O)[C@]12CC[C@@H](C(=C)C)[C@@H]1[C@H]1CC[C@@H]3[C@@]4(C)CCC(=O)C(C)(C)[C@@H]4CC[C@@]3(C)[C@]1(C)CC2,86.8%,76%,54%,65.3%,75.7%,55.4%,–,65.1%,46.3%
